High-throughput results from PubChem BioAssay.
In the library only some 3.7% were active in any assay of this set; here they are far more common.
NLRP3 yeast inh: NALP3 inflammasome inhibitors in reconstituted yeast, primary screen, luminescence, uHTS. Yeast reconstituted NLRP3/ASC/caspase-1, beta-gal luminescence, 24 h. inhibition, % at 10 µM. 0.39% of 330,000 active. AID 2825, 2010;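 active means inhibition of 50% or more; inactive means inhibition below 50%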;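 further: plate controls were induced DMSO wells for no effect and uninduced yeast grown without galactose for full effect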
PfHsp90 yeast 2: growth inhibition of PfHsp90-expressing yeast, primary screen, antimalarial PfHsp90 inhibitor project, S. cerevisiae, BacTiter-Glo luminescence, single point, set 2. 0.32% of 310,000 active. BacTiter-Glo ATP, 48 h; yeast lacking PDR1 and PDR3 efflux regulators. inhibition, % at 9.4 µM;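 active means every replicate shows inhibition above about 80%, whatever the replicate mean, limit read from the data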;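 further: 0% = DMSO neutral controls and 100% = 20 µM radicicol positive controls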
TIM10 inh: growth inhibitors of isogenic TIM10 control yeast, primary screen, counter-screen for tim10-1 yeast inhibitor project, luminescence, uHTS. S. cerevisiae TIM10 strain growth, BacTiter-Glo luminescence, 24 h. inhibition, % at 10 µM. 1.4% of 330,000 active. AID 463195, 2010;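 active means inhibition of 40% or more at the single tested concentration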;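 further: wild-type TIM10 isogenic control strain grown at permissive 25 °C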
tim23-1 inh: growth inhibitors of tim23-1 mutant yeast, primary screen, luminescence, uHTS | S. cerevisiae tim23-1 growth, BacTiter-Glo luminescence, 24 h | inhibition, % at 20 µM | 1.3% of 330,000 active | AID 463212, 2010;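 active means growth inhibition of the mutant yeast at or above 50%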;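 further: temperature-sensitive mutant grown at 25 °C; plate controls were DMSO-treated mutant yeast for no effect and medium wells lacking yeast for full effect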
tim10-1 inh: growth inhibitors of tim10-1 mutant yeast, primary screen, luminescence, uHTS; S. cerevisiae tim10-1 ts strain growth, BacTiter-Glo, 24 h; inhibition, % at 20 µM; 2.2% of 330,000 active; AID 463190, 2010;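 active means inhibition of at least 40%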;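 further: mutant grown at 25 °C; 0% = DMSO wells with yeast and 100% = wells holding no yeast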
tim23-1 conf: tim23-1 mutant yeast growth inhibitors, confirmation, luminescence, single concentration. shares compounds with tim23-1 inh. S. cerevisiae tim23-1 growth, BacTiter-Glo luminescence, 24 h. inhibition, % at 20 µM. 83% of 4,400 active. AID 463218, 2010;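 active means inhibition above about 39% in either of two replicate wells at 20 µM, limit read from the data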;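 further: temperature-sensitive tim23-1 mutant grown at 25 °C; 0% = DMSO wells with yeast and 100% = medium wells without yeast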
Starred values were filed as active, the others as inactive; nt = no result given.

SMILES	NLRP3 yeast inh	PfHsp90 yeast 2	TIM10 inh	tim23-1 inh	tim10-1 inh	tim23-1 conf
S=c1nc(Cc2ccc(Cl)cc2)[nH]c2ccccc12	30	4	14	7	34	nt
N/C(=N\OC(=O)CCC1CCCC1)c1ccccn1	29	1	27	30	20	nt
COc1ccccc1Nc1nc2ccc(C)cc2n2cnnc12	17	-8	21	51*	32	32
CCOc1ccccc1/C=C(\C#N)C(=O)NC1CC1	-1	nt	39	55*	28	52*
O=C(N/N=C/C(Cl)=C/c1ccccc1)c1ccccc1F	42	-7	4	51*	21	27
COc1ccc(N2CCN(c3ncnc4scc(-c5ccc(C)cc5)c34)CC2)cc1	16	-2	14	10	-26	nt
Cc1ccc(-c2nnc(OCc3cccnc3)c3ccccc23)cc1	24	nt	-14	53*	30	54*
O=C(N/N=C/C(Br)=C/c1ccccc1)c1ccccc1F	28	28	37	69*	0	51*
CCc1c(C)sc(NC(=S)N2CCN(S(C)(=O)=O)CC2)c1C(=O)OC	21	-6	15	16	20	nt
Cn1c(=NC(=O)CCl)sc2ccccc21	29	-60	13	57*	34	36
COCCN(C(=O)c1ccc(N2C(=O)c3ccccc3C2=O)cc1)c1c(N)n(CC(C)C)c(=O)[nH]c1=O	-1	-9	16	60*	21	51*
O=C(N/N=C/c1cccc(Oc2ccccc2)c1)c1ccccc1F	40	nt	1	50*	33	46*
CCOC(=O)c1sc(N(Cc2ccccc2)C(=O)CCl)nc1C	11	-9	14	62*	20	48*
O=c1c2ccccc2nc(-c2cccc(Cl)c2)n1O	40	-118	36	59*	15	59*
CC(C)(C)c1ccc(O)c(N=Cc2cc(Br)ccc2O)c1	26	1	15	69*	12	35
OCC(CO)(CO)N=Cc1cc(Br)ccc1O	3	-57	14	59*	30	56*
CCC(C)Sc1cc(-c2nc3cc(C)ccn3c2NC2CCCCC2)ccc1OC (stereo not drawn)	25	7	34	60*	34	49*
CCC(C)NC(=O)c1cc2c(=O)n(CC)c3ccccc3c2s1 (stereo not drawn)	-2	-4	13	52*	34	49*
CCc1ccc(S(=O)(=O)N2CCN(c3ncccn3)CC2)cc1	28	25	7	30	22	nt
COc1ccc(OC)c(CNn2c(-c3ccccc3F)nc3ccccc3c2=O)c1	2	-14	33	36	35	nt
Cc1ccc2oc(=O)c(-c3ccc(O)cc3)c(C)c2c1	17	1	13	52*	23	47*
CCN(CC)CCCNC(=O)CCc1c(C)n(CC)c2cc(-c3ccccc3OC)nn2c1=O	9	-21	3	-5	-3	nt
CCCC(=O)NC(c1cccs1)c1cc(Cl)c2cccnc2c1O (stereo not drawn)	20	120*	-15	56*	15	69*
COc1ccc(S(=O)(=O)Nc2cc(C(C)C)c(O)cc2C)cc1	-2	-46	7	3	16	nt
Cc1cc(C)cc(NC(=O)COc2coc(CN3CCc4ccccc43)cc2=O)c1	12	3	13	14	10	nt
SMILES	NLRP3 yeast inh	PfHsp90 yeast 2	TIM10 inh	tim23-1 inh	tim10-1 inh	tim23-1 conf
CC(C)(C)C(=O)N1CCN(c2ccc(NC(=O)c3ccc([N+](=O)[O-])o3)cc2)CC1	3	-80	22	40	32	nt
CC1(C)OC(=O)C(=CNc2ccc(F)cc2)C(=O)O1	7	17	-13	11	1	nt
O=C1C2ON(c3ccccc3)C(c3ccccc3F)C2C(=O)N1c1ccccc1 (stereo not drawn)	6	-21	2	15	19	nt
CCOc1cc(/C=C2/N=C(c3ccc4c(c3)OCO4)OC2=O)ccc1OC(C)=O	7	-8	30	33	34	nt
Cc1noc(C)c1NC(=O)Nc1ccc2c(c1)C(=O)N([C@@H](C)CO)C[C@@H](C)[C@@H](CN(C)Cc1ccc3c(c1)OCO3)O2	11	-5	-6	-16	1	nt
O=C(/C=C/c1ccc(Cl)cc1)c1ccc([N+](=O)[O-])o1	25	nt	34	60*	-2	10
O=C(Nc1ccc(Cl)c(NC(=O)c2cccs2)c1)c1ccco1	-1	16	10	55*	27	48*
